Experimental data as given in PubChem BioAssay (NCI).
About 79,000 compounds went through this panel and 15% of them were active in at least one assay; those are over-represented in the sample as a whole. A number with no mark means an inactive call. Active and inactive are the calls of the source. Rule as the data show it: active = growth inhibition above about 70%; inactive = the rest.

Assay: NCI Yeast Anticancer Drug Screen. Data for the mec2-1 strain (AID 157)
Conditions: S. cerevisiae mec2-1 strain, at 5.0 µM (retest, dose inferred, filed as 0.5), active compounds read high
How it was run: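 mec2-1 yeast strain, carrying an alteration in DNA damage repair or cell cycle control, was exposed to compounds; growth inhibition was measured relative to vehicle-treated controls.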

Structure (SMILES) | growth inhibition
C=CCC1=C(C)C(OC(=O)/C=C/c2ccccc2)CC1=O (centres undefined) | -11%
NNc1c(F)c(F)cc(F)c1F | -11%
COP(=O)(OC)/C(=C\C1=CN(C(c2ccccc2)(c2ccccc2)c2ccccc2)CN1)NC=O | -10%
COC(=O)c1cc(-c2ccc(C)cc2)[nH]c(=O)c1C#N | 11%

Same assay, conditions: S. cerevisiae mec2-1 strain, at 11.0 µM, active compounds read high

Structure (SMILES) | growth inhibition
CCOP(=O)(OCC)C(Cc1ccccc1)N=C(c1ccccc1)c1ccccc1 (centres undefined) | 18%
CCc1ncnc2cc(OCC3CO3)c(OC)cc12 (centres undefined) | 22%
CCOC(=O)[C@H]1Nc2ccccc2C2c3ccccc3CC21 (some centres undefined) | 21%
O=CNc1ccc2c(c1)C(=O)c1ccccc1-2 | 3%
CCOc1ccc2c(c1)c(CC(=O)O)cn2C | -7%
OC1CSCCCSCCSCCCSC1 | -21%
N#Cc1c(N)[nH]c2ccc(Sc3ccccc3)cc12 | 6%
Cc1ccc(-c2ccc(Nc3c4ccccc4nc4ccccc34)cc2)cn1 | 11%
c1ccc2c(c1)NC(NC1Nc3ccccc3N1)N2 | 10%
OC(COc1cccc2ccccc12)CN1CCOCC1 (centres undefined) | 23%
CCC/C(Cl)=N\OC(=O)Nc1ccc(Br)cc1 | 77% (active)
COc1ccc(/C=C2\SC(=S)N(/C=C/c3nc4ccccc4[nH]c3=O)C2=O)cc1OC | 17%
O=C(NNc1ccnc2cc(Cl)ccc12)/C(=C\c1ccccc1Cl)NC(=O)c1ccccc1 | -1%
CSC1=NNC(SC)=NN1 | 15%
Cc1c(C2=C(Br)C(=O)N(C)C2=O)c(=O)n(C)c(=O)n1C | 26%
